# Experimental data reported in the supplement of paper PMC12494721.
# Structures can show the parent of a compound that is named as a salt.
# Assays:
# Conditions in all cases: 20 µM; incubation time: 27 h, anaerobic, 37 °C;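 for the amine columns active = adjusted P below 0.05 in both replicates with a change the same way and a mean fold change under 0.8 or over 1.25; inactive = the rest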
# [1] = system: Clostridium sporogenes DSM 1664; experiment: growth (OD595) fold change vs plate DMSO controls (fold change (ratio)); higher = more growth
# In short: (§1)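 To obtain OD, 595 nm absorbance readings were blank-subtracted, corrected for compound background using 20 µM compound solutions in water, and multiplied by a calibration factor of 5. They came from 96-well mGAM cultures grown anaerobically for 27 h at 37 °C and shaken before reading. Growth is the fold change relative to the median of plate DMSO controls. Two biological replicates were averaged, and fold changes above 1.5 were set to NA.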
# Escherichia coli IAI1 [2] = experiment: as above
# In short: as §1
# [3] = system: Klebsiella aerogenes DSM 30053; experiment: as above
# In short: as §1
# [4] = system: Ruminococcus gnavus DSM 108212; experiment: as above
# In short: as §1
# [5] = system: Klebsiella aerogenes DSM 30053; experiment: fold change of Histamine concentration vs plate DMSO controls (fold change (ratio)); higher = more amine produced, active = hit call of the paper (significant change in both replicates, either direction)
# In short: (§2)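 Amine values are fold changes relative to DMSO-only wells on the same plate. They derive from 27 h, 37 °C anaerobic mGAM cultures of four gut bacterial strains in 80 µL wells, dosed at 20 µM final, or 50 µM final for sweeteners. Extraction of the whole culture, LC–triple-quadrupole MS in dynamic MRM mode, external calibration curves and within-batch drift correction were used, with 2 biological replicates averaged.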
# [6] = system: Clostridium sporogenes DSM 1664; experiment: fold change of Tryptamine concentration vs plate DMSO controls (fold change (ratio)); higher = more amine produced, active = hit call of the paper (significant change in both replicates, either direction)
# In short: as §2
# [7] = system: Ruminococcus gnavus DSM 108212; experiment: as above
# In short: as §2
# Escherichia coli IAI1 [8] = experiment: fold change of Putrescine concentration vs plate DMSO controls (fold change (ratio)); higher = more amine produced, active = hit call of the paper (significant change in both replicates, either direction)
# In short: as §2
# [9] = system: Klebsiella aerogenes DSM 30053; experiment: as above
# In short: as §2
# Escherichia coli IAI1 [10] = experiment: fold change of Cadaverine concentration vs plate DMSO controls (fold change (ratio)); higher = more amine produced, active = hit call of the paper (significant change in both replicates, either direction)
# In short: as §2
# [11] = system: Klebsiella aerogenes DSM 30053; experiment: as above
# In short: as §2
# [12] = system: Ruminococcus gnavus DSM 108212; experiment: fold change of 2-Phenylethylamine concentration vs plate DMSO controls (fold change (ratio)); higher = more amine produced, active = hit call of the paper (significant change in both replicates, either direction)
# In short: as §2
Structure (SMILES),growth [1],growth (Escherichia coli IAI1 [2]),growth [3],growth [4],fold change of Histamine concentration [5],fold change of Tryptamine concentration [6],fold change of Tryptamine concentration [7],fold change of Putrescine concentration (Escherichia coli IAI1 [8]),fold change of Putrescine concentration [9],fold change of Cadaverine concentration (Escherichia coli IAI1 [10]),fold change of Cadaverine concentration [11],fold change of 2-Phenylethylamine concentration [12]
CC(=O)O[C@H]1C[C@@H]2CC[C@@H]3[C@H](CC[C@@]4(C)[C@H]3C[C@H]([N+]3(C)CCCCC3)[C@@H]4OC(C)=O)[C@@]2(C)C[C@@H]1[N+]1(C)CCCCC1 [Pancuronium bromide],0.918,1.08,1.1,1.08,0.905 (inactive),1.04 (inactive),1.07 (inactive),1.07 (inactive),0.983 (inactive),0.957 (inactive),1.03 (inactive),1.08 (inactive)
Oc1ccc2c3c1O[C@H]1[C@@H](O)CC[C@@]4(O)[C@@H](C2)N(CC2CCC2)CC[C@]314 [Nalbuphine hydrochloride],0.891,0.895,0.923,1.08,1 (inactive),1 (inactive),0.957 (inactive),1.04 (inactive),1.01 (inactive),1.01 (inactive),1.01 (inactive),0.922 (inactive)
Nc1c(Cl)c(F)nc(OCC(=O)O)c1Cl,0.964,1.01,1.05,1.03,0.96 (inactive),1.03 (inactive),1.04 (inactive),0.986 (inactive),0.955 (inactive),0.95 (inactive),1.01 (inactive),1.05 (inactive)
CNC(=O)/C=C(\C)OP(=O)(OC)OC,1.06,1.01,1.01,0.948,1.01 (inactive),1.05 (inactive),0.985 (inactive),0.968 (inactive),0.986 (inactive),1.05 (inactive),0.998 (inactive),1.06 (inactive)
CC(C)CC(C)c1sccc1NC(=O)c1cn(C)nc1C(F)(F)F (stereo not drawn),1.03,1.05,1.01,0.961,0.988 (inactive),0.935 (inactive),1.03 (inactive),1.05 (inactive),1.01 (inactive),1 (inactive),0.991 (inactive),1.03 (inactive)
CC1C=CC=CCCC=CC=CC=CC=CC(OC2OC(C)C(O)C(N)C2O)CC2OC(O)(CC(O)C(O)CCC(O)CC(O)CC(O)CC(=O)OC(C)C(C)C1O)CC(O)C2C(=O)O (stereo not drawn) [Nystatine],0.964,0.993,1.01,1.16,0.962 (inactive),0.989 (inactive),1.01 (inactive),0.999 (inactive),1 (inactive),1.05 (inactive),1.01 (inactive),0.998 (inactive)
CCc1cc(C)cc(CC)c1-c1c(OC(=O)C(C)(C)C)n2n(c1=O)CCOCC2,0.933,1.05,0.985,0.919,0.979 (inactive),1.11 (inactive),0.99 (inactive),1.02 (inactive),1.01 (inactive),1.05 (inactive),0.994 (inactive),0.985 (inactive)
C=C(C)[C@@H]1[C@H]2OC(=O)[C@@H]1[C@]1(O)C[C@H]3O[C@]34C(=O)O[C@H]2[C@]14C [Picrotoxinin],1,0.983,1.04,1.15,0.896 (inactive),1.01 (inactive),1.02 (inactive),0.898 (inactive),0.932 (inactive),0.998 (inactive),0.987 (inactive),1.03 (inactive)
c1cc2c3c(cccc3c1)CC2 [Acenaphthene],1.04,1.01,0.974,0.995,1.04 (inactive),0.986 (inactive),1.01 (inactive),1.02 (inactive),1.02 (inactive),1.03 (inactive),0.982 (inactive),1.05 (inactive)
CC1(C)C(C=C(Cl)Cl)C1C(=O)OCc1cccc(Oc2ccccc2)c1 (mixture of isomers),0.957,0.993,1,1.07,1.01 (inactive),1.05 (inactive),1.03 (inactive),1.04 (inactive),0.995 (inactive),1.06 (inactive),1 (inactive),1.02 (inactive)
CNC(=O)c1cc(Cl)cc(C)c1NC(=O)c1cc(Br)nn1-c1ncccc1Cl,0.896,1.11,1.06,1.17,0.901 (inactive),0.953 (inactive),0.997 (inactive),1.02 (inactive),0.982 (inactive),0.964 (inactive),0.999 (inactive),1.01 (inactive)
CNC(C)(C)Cc1ccccc1 [Mephentermine hemisulfate],1.05,0.976,0.99,0.991,0.952 (inactive),1.04 (inactive),1.24 (inactive),1.03 (inactive),0.952 (inactive),0.943 (inactive),1.01 (inactive),1.38 (inactive)
N#CCNC(=O)c1cnccc1C(F)(F)F,1.08,1,0.999,1.12,1.02 (inactive),1 (inactive),1 (inactive),1.01 (inactive),1.01 (inactive),1.03 (inactive),0.997 (inactive),0.951 (inactive)
CCN(CC)c1nc(C)cc(OP(=S)(OC)OC)n1,1.04,1.01,0.98,1.13,1.01 (inactive),1.06 (inactive),1.06 (inactive),1.02 (inactive),0.969 (inactive),0.901 (inactive),1 (inactive),1.05 (inactive)
CCC(C)c1ccccc1OC(=O)NC (stereo not drawn),1.06,0.988,1.09,1.01,0.948 (inactive),0.949 (inactive),1.01 (inactive),1.05 (inactive),1.01 (inactive),0.972 (inactive),1 (inactive),1.03 (inactive)
"O=C1C=CC(=O)C=C1 [1,4-Benzoquinone]",0.883,0.868,0.844,0.66,0.996 (inactive),1.02 (inactive),1.18 (inactive),0.967 (inactive),1 (inactive),0.943 (inactive),1.11 (inactive),1.66 (active)
CCOCn1c(-c2ccc(Cl)cc2)c(C#N)c(Br)c1C(F)(F)F,0.89,1,1.01,0.948,1 (inactive),0.999 (inactive),1.02 (inactive),1.03 (inactive),0.999 (inactive),1.03 (inactive),0.983 (inactive),1.01 (inactive)
C[N+]12CCC(CC1)C(OC(=O)C(O)(c1ccccc1)c1ccccc1)C2 (stereo not drawn) [Clidinium bromide],1.02,1.04,1.07,1,0.975 (inactive),0.952 (inactive),1.03 (inactive),0.957 (inactive),0.981 (inactive),1 (inactive),1 (inactive),1.02 (inactive)
CC(C1CC1)C(O)(Cn1cncn1)c1ccc(Cl)cc1 (mixture of isomers),0.851,0.991,0.991,0.941,1.01 (inactive),0.92 (inactive),0.994 (inactive),1.01 (inactive),0.996 (inactive),1 (inactive),0.995 (inactive),0.953 (inactive)
CS(=O)(=O)c1cc(C(F)(F)F)ccc1C(=O)c1cnoc1C1CC1,0.937,1.09,1.09,0.964,0.825 (inactive),0.986 (inactive),0.989 (inactive),0.958 (inactive),0.976 (inactive),0.905 (inactive),1.01 (inactive),1 (inactive)
O=c1[nH]c2ccccc2n1C1CCN(CCCC(c2ccc(F)cc2)c2ccc(F)cc2)CC1 [Pimozide],1.41,0.978,0.99,1.25,1.01 (inactive),0.938 (inactive),0.846 (inactive),0.979 (inactive),1.01 (inactive),0.964 (inactive),0.995 (inactive),0.898 (inactive)
O=[N+]([O-])c1ccc2ccc3cccc4ccc1c2c34 [1-Nitropyrene],0.638,1.04,1,0.914,0.971 (inactive),0.785 (inactive),0.952 (inactive),1.03 (inactive),1 (inactive),0.96 (inactive),1.01 (inactive),0.967 (inactive)
C[C@]12CCC(=O)C(O)=C1CC[C@@H]1[C@@H]2CC[C@]2(C)C(=O)CC[C@@H]12 [Formestane],1.03,0.965,0.974,1.13,1.05 (inactive),0.968 (inactive),1 (inactive),1.02 (inactive),1.01 (inactive),1.01 (inactive),0.981 (inactive),1.03 (inactive)
N#CC(CCc1ccc(Cl)cc1)(Cn1cncn1)c1ccccc1 (stereo not drawn),1.11,1.08,0.94,1.14,0.476 (inactive),0.979 (inactive),1.04 (inactive),1.07 (inactive),0.482 (inactive),0.972 (inactive),0.478 (inactive),1.08 (inactive)
